Four compounds from PubChem BioAssay (NCATS) can be followed below.

“And” between values parts separate entries of the source, which are not always exact repeats. Identical values can stand only once. Records with an inconclusive call do not appear. A number with no mark means an inactive call. The source made the active and inactive calls. Calls follow the shape of the dose curve; as a rule, active = well fitted curve in the direction sought with a large enough effect; inconclusive = small, poorly fitted or top-dose-only effect, or another doubt; inactive = no such curve, though single readings can be large; an effect the other way counts as inactive or inconclusive.

Assay [1] in a line: Viability qHTS for spleen associated tyrosine kinase inhibitor (SYKi) naive MV4-11 cells (AID 1963823). Also: nearly all actives have a fitted effect of over 40% in size. An outline of the steps:
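CellTiter-Glo luminescence, 10 min room-temperature incubation, gave viability. Cells: naive MV4-11 (500/well), treated 72 hr at 37 C, 5% CO2.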

A short description of assay [2]: Viability qHTS for spleen associated tyrosine kinase inhibitor (SYKi) drug resistant MV4-11 cells (AID 1963824). Also: nearly all actives have a fitted effect of over 35% in size. In short, it runs like this:
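CellTiter-Glo luminescence, read 10 min after reagent addition, reports viability after a 72 hr compound exposure. Cells are an MV4-11 line made resistant to SYK inhibition, seeded at 500 per well onto compound-containing plates.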

Assay [3] can be described thus: Quantitative highthroughput screen to assess conditional lethalithy of NOMO1 cells grown in RPMI1640 with untreated serum (RPMI+s) (AID 1963876). Also: nearly all actives have a fitted effect of over 35% in size.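 As to Viability: 100% = DMSO wells and 0% = empty wells without cells.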 An outline of the steps: (§1)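 Each medium arm—HPLM with 10% dialyzed FBS, or RPMI1640 with 5 mM glucose and 10% untreated or dialyzed FBS—was screened against an 11-point, 3-fold compound titration for 48 h at 37 °C, with CellTiter-Glo luminescence as endpoint.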

Assay [4] can be described thus: Quantitative highthroughput screen to assess conditional lethalithy of NOMO1 cells grown in RPMI1640 with dialyzed fetal bovine serum (RPMI+ds) (AID 1963877). Also: nearly all actives have a fitted effect of over 30% in size.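 As to Viability: series mostly up to about 46 µM; 100% = DMSO control wells and 0% = empty wells.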 An outline of the steps: as §1
Assay [5] can be described thus: Quantitative highthroughput screen to assess conditional lethalithy of NOMO1 cells grown in Human Plasma-Like Medium with dialyzed fetal bovine serum (HPLM+ds) (AID 1963878). Also: nearly all actives have a fitted effect of over 35% in size.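 As to Viability: 100% = DMSO wells and 0% = empty wells on each plate.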 An outline of the steps: as §1
The nature of assay [6]: Quantitative highthroughput screen to assess conditional lethalithy of P12 Ichikawa cells grown in Human Plasma-Like Medium with dialyzed fetal bovine serum (HPLM+ds) (AID 1963879). Also: nearly all actives have a fitted effect of over 35% in size. As to Viability: series mostly up to about 46 µM. To be noted: Potency: viability. In short, it runs like this: as §1
Assay [7] can be described thus: Quantitative highthroughput screen to assess conditional lethalithy of P12 Ichikawa cells grown in RPMI1640 with dialyzed fetal bovine serum (RPMI+ds) (AID 1963880). Also: nearly all actives have a fitted effect of over 35% in size.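 As to Viability: 100% = DMSO wells and 0% = empty wells on each plate.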 The following applies: Potency: P12-Ichikawa viability. In short, it runs like this:
as §1

Assay [8] in a line: Quantitative highthroughput screen to assess conditional lethalithy of P12 Ichikawa cells grown in RPMI1640 with untreated serum (RPMI+s) (AID 1963881). Also: nearly all actives have a fitted effect of over 35% in size.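 As to Viability: series mostly up to about 46 µM; 100% = DMSO wells and 0% = empty wells without cells.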 To be noted: Potency: viability. In short, it runs like this: as §1
Assay [9] can be described thus: Quantitative highthroughput screen to assess conditional lethalithy of SEM cells grown in Human Plasma-Like Medium with dialyzed fetal bovine serum (HPLM+ds) (AID 1963882). Also: nearly all actives have a fitted effect of over 35% in size. As to Viability: series mostly up to about 46 µM. An outline of the steps:
as §1

Assay [10] can be described thus: Quantitative highthroughput screen to assess conditional lethalithy of SEM cells grown in RPMI1640 with unreated serum (RPMI+s) (AID 1963883). Also: nearly all actives have a fitted effect of over 35% in size.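 As to Viability: 100% = DMSO wells and 0% = empty wells without cells.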 In short, it runs like this:
as §1

Assay [11] can be described thus: Quantitative highthroughput screen to assess conditional lethalithy of SEM cells grown in RPMI1640 with dialyzed fetal bovine serum (RPMI+ds) (AID 1963884). Also: nearly all actives have a fitted effect of over 35% in size.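 As to Viability: series mostly up to about 46 µM; 100% = DMSO control wells and 0% = empty wells without cells.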 In short, it runs like this: as §1
Assay [12] in a line: Cellular viability qHTS for adrenocortical cancer (ACC) cell line SW-13 (AID 1963989). Also: nearly all actives have a fitted effect of over 65% in size.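 As to activity (max response): cells grown in serum-free medium with ITS supplement; % is scaled to controls: 0 for no effect and ±100 for the full control effect.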 To be noted: SW-13 ACC cells viability, CellTiter-Glo, 48 h; activity (max response): hits give low values. In short, it runs like this:
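Luminescent ATP read-out (CellTiter-Glo, 20 min at room temperature) measured metabolically competent SW-13 cells after 48 h compound treatment. Final concentrations spanned up to 46 uM; bortezomib served as positive control.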
For orientation: qHTS replaces the single test concentration by a dilution series.

Assay [13] is described as follows: Cellular viability qHTS for adrenocortical cancer (ACC) cell line NCI-H295R (AID 1963990). Also: nearly all actives have a fitted effect of over 60% in size. In short, it runs like this: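 IC50 and maximal efficacy derive from four-parameter logistic modelling of titration curves, with reads scaled between DMSO-only wells (0%) and doxorubicin hydrochloride (100% inhibition). Compounds spanned up to 46 uM over 48 h.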
Potency is read from the fitted curve at half-maximal effect.

With `Cc1ncc(-c2ccnc(Nc3ccc(S(C)(=O)=O)cc3)n2)n1C(C)C`, the Potency was 1.3 µM (active) and 1.66 µM (active) in assay [1]; 920 nM (active) and 934 nM (active) in [2]; 7.43 µM (active) in assay [3]; 5.9 µM (active) in assay [4]; 7.43 µM (active) in assay [5]; 20.9 µM (active) in assay [6]. Further, the Potency in assay [7] is 13.2 µM (active); in [8] it was 13.2 µM (active); in assay [9] it was 3.72 µM (active); in [10] it was 3.32 µM (active); in [11] it was 5.26 µM (active); in [12], 8.91 µM (active). For the same compound, in [13], the Potency is 7.08 µM (active).
On to `C=C(C)[C@@H]1CC[C@]2(C)CC[C@]3(C)[C@H](CC[C@@H]4[C@@]5(C)CC[C@H](O)C(C)(C)[C@H]5CC[C@]43C)[C@@H]12`, for which the Potency entry in assay [1], in assay [2], in assay [3], in assay [4], in assay [5] and in assay [6] was “inactive” in each case. Besides, the Potency result in assay [7], in [8], in assay [9], in [10], in [11] and in assay [13] was “inactive” in each case. Further, the activity (max response) in assay [12] was 4.74%.
With `CCCS(=O)(=O)Nc1ccc(F)c(C(=O)c2c[nH]c3ncc(-c4ccc(Cl)cc4)cc23)c1F`, the Potency in [1] was 14.8 µM (active); in assay [2], 16.6 µM (active). Moreover, the Potency result in assay [3], in [4], in assay [5], in assay [6], in assay [7] and in [8] was “inactive” each time. Besides, the Potency entry in [9], in [10], in assay [11] and in [13] was “inactive” in each case. Further, the activity (max response) in assay [12] is -1.45%.
Regarding `CN(C)CCc1c[nH]c2ccc(C[C@H]3COC(=O)N3)cc12`, the Potency result in [1], in assay [2] and in [13] was “inactive” throughout. For the same compound, the Potency in assay [3] was 16.6 µM (active); in [4], 20.9 µM (active); in assay [5], 13.2 µM (active); in assay [6] it was 7.43 µM (active); in [7], 10.5 µM (active); in assay [8], 10.5 µM (active). Further, the Potency is 9.35 µM (active) in assay [9], 4.69 µM (active) in assay [10] and 9.35 µM (active) in assay [11]. Besides, the activity (max response) in [12] was 12.9%.
